Experimental data reported in PubChem BioAssay (NCATS).
“And” between values parts separate entries of the source, which are not always exact repeats. Equal entries are not always repeated. Inconclusive results are not listed. A number with no mark means an inactive call. The source made the active and inactive calls. The call rests on the fitted dose curve; in most records, active means well fitted curve in the direction sought with a large enough effect; inconclusive means small, poorly fitted or top-dose-only effect, or another doubt; inactive means no such curve, though single readings can be large; an effect the other way counts as inactive or inconclusive.
On the % scale 0 is the no-effect control and ±100 the full control effect.

Tested on: not listed separately
Assay: Primary qHTS for inhibitors of nuclear receptor binding SET domain protein 2 (NSD2) in an RCH-ACV wild type WT cells (2C) (AID 1645877); further: nearly all actives have a fitted effect of over 70% in size; further: potency means the concentration at half of the fitted maximal effect
Settings: RCH-ACV (leukaemia line) NSD2 WT (2C) viability, CellTiter-Glo, 72 h; series mostly up to 44.9 µM; activity change, negative = cell killing: at the top concentration
For CC(=O)OC[C@]12C[C@H](OC(=O)CC(C)C)C(C)=C[C@H]1O[C@@H]1[C@H](O)[C@@H](OC(C)=O)[C@@]2(C)[C@@]12CO2, the Potency was 10 nM (active). For CC1=C[C@H]2O[C@@H]3C[C@H]4OC(=O)/C=C/C=C/C(=O)OCC/C(C)=C/C(=O)OC[C@@]2(CC1)[C@]4(C)[C@]31CO1, the Potency was 3.2 nM (active). For C=C(CO)C(=O)O[C@H]1CC(=C)[C@@H]2C[C@H](O)C(=C)[C@@H]2[C@H]2OC(=O)C(=C)[C@@H]21, the Potency was 2010 nM (active). For CC[C@@]1(O)C(=O)OCc2c1cc1n(c2=O)Cc2cc3c(OC)cccc3nc2-1, the Potency was 10.1 nM (active). For CC(=O)OC[C@]12C[C@H](O)C(C)=C[C@H]1O[C@@H]1[C@H](O)[C@@H](O)[C@@]2(C)[C@]12CO2, the Potency was 713 nM (active). For CC[C@H]1C[C@@H]2CC[C@@H](O2)[C@@H](C)C(=O)O[C@H](CC)C[C@H]2CC[C@H](O2)[C@H](C)C(=O)O[C@@H](C)C[C@@H]2CC[C@@H](O2)[C@@H](C)C(=O)O[C@H](CC)C[C@H]2CC[C@H](O2)[C@H](C)C(=O)O1, the Potency was 13.6 nM (active). For CO[C@H]1[C@H](O)[C@H](O[C@H]2CC[C@]3(C=O)C4CC[C@]5(C)[C@H](C6=CC(=O)OC6)CC[C@]5(O)C4CC[C@@H]3C2)O[C@@H](C)[C@@H]1O (some centres undefined), the Potency was 44.7 nM (active). With C[C@H]1O[C@@H](n2cnc3c(N)ncnc32)C[C@@H]1O the “activity change, negative = cell killing” value was -5.08%. For CO[C@H]1[C@@H](O)[C@@H](C)O[C@@H](O[C@@H]2C=C3C(OC(C)=O)CC4(O)C(CC[C@]5(C)[C@@H](C6=CC(=O)OC6)CC[C@]45O)[C@@]3(C)CC2)[C@@H]1O (some centres undefined), the Potency was 85.8 nM (active). In the case of CN(C)c1cc2c(cc1Sc1nc3c(N)nccc3n1CCNCC(C)(C)C)OCO2, the Potency is reported as 365 nM (active) and 742 nM (active).

Target: Glutathione peroxidase 1 (Homo sapiens) (UniProt P07203)
Sequence (P07203 whole entry, looked up): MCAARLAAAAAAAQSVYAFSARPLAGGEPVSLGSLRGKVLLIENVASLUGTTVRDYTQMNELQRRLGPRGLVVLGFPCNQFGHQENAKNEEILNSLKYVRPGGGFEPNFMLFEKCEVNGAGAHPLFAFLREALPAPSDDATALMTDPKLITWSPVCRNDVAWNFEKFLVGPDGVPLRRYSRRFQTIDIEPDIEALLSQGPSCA
Assay: Primary qHTS Assay for Inhibitors of Recombinant Selenoprotein Glutathione Peroxidase 1 (GPX1) (AID 1845191); further: nearly all actives have a fitted effect of over 65% in size
Settings: recombinant GPX1, GR-coupled NADPH fluorescence, 15 min; series mostly up to 48.8 µM; activity, negative = inhibition: at the top concentration
Procedure, shortened: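 NADPH consumption tracked by fluorescence at 340/450 nm between t=0 and t=15 min, room temperature. Final mix: 10 nM GPX1, 100 nM glutathione reductase, 1 mM GSH, 0.5 mM NADPH, 0.5 mM cumene hydroperoxide, 0.01% BSA; 30 min compound–enzyme preincubation.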
For CCC(C)/C=C(C)/C=C/C1=CC2=C(Cl)C(=O)C(C)(OC(C)=O)C(=O)C2=CO1 (centres undefined), the “activity, negative = inhibition” value was -13.5% [at 27.7 µM]. In the case of COC1CC(O[C@H]2CC[C@]3(C)C4CC[C@]5(C)[C@@H](C6=CC(=O)OC6)[C@@H](OC(C)=O)C[C@]5(O)C4CC[C@@H]3C2)OC(C)C1O (some centres undefined), the “activity, negative = inhibition” value is reported as -10% [at 27.7 µM]. In the case of C[C@H]1O[C@@H](O[C@H]2CC[C@]3(C=O)C4CC[C@]5(C)[C@@H](C6=CC(=O)OC6)CC[C@]5(O)[C@@H]4CC[C@]3(O)C2)C[C@@H](O)[C@@H]1O (some centres undefined), the “outcome” value is reported as “inactive [at 27.7 µM]”. With CC1=CC2OC3[C@H](O)C[C@@](C)([C@]34CO4)[C@@]2(CO)[C@H](O)C1=O (some centres undefined) the “outcome” value was “inactive”. In the case of C=C1[C@@H](C)[C@H]2[C@H](Cc3ccccc3)NC(=O)[C@]23OC(=O)/C=C/C(=O)CCC[C@@H](C)C/C=C/[C@H]3[C@@H]1O, the “activity, negative = inhibition” value is reported as 3.16%. In the case of COC1CC(O[C@H]2CC[C@@]3(C)C(CCC4C3CC[C@]3(C)[C@@H](C5=CC(=O)OC5)CC[C@]43O)C2)OC(C)C1O (some centres undefined), the “activity, negative = inhibition” value is reported as -43.6% [at 27.7 µM]. In the case of CC(C)(C)[C@]1(O)C[C@@H]2OC(=O)C[C@@]23C(=O)O[C@@H]2OC(=O)[C@@H](O)[C@]213, the “activity, negative = inhibition” value is reported as -12.7% [at 27.7 µM]. For CNC(=O)c1cc(C#N)cc(C)c1NC(=O)c1cc(Br)nn1-c1ncccc1Cl, the “activity, negative = inhibition” value was -13.2%. In the case of OCc1nnc2n1-c1ccc(Cl)cc1C(c1ccccc1Cl)=NC2, the “activity, negative = inhibition” value is reported as -7.67%. For CN[C@@H]1C[C@H]2O[C@@](C)([C@@H]1OC)n1c3ccccc3c3c4c(c5c6ccccc6n2c5c31)C(=O)NC4, the “outcome” value was “inactive”. In the case of COC1CC(O[C@H]2CC[C@]3(C=O)C4CC[C@]5(C)[C@@H](C6=CC(=O)OC6)CC[C@]5(O)[C@@H]4CC[C@@H]3C2)OC(C)C1O[C@@H]1O[C@H](CO)[C@@H](O[C@@H]2O[C@H](CO)[C@@H](O)[C@H](O)[C@H]2O)[C@H](O)[C@H]1O (some centres undefined), the “activity, negative = inhibition” value is reported as -12.9% [at 15.3 µM]. In the case of CC[C@@H]1C[C@H]2CC[C@H](O2)[C@H](C)C(=O)O[C@@H](C)C[C@@H]2CC[C@@H](O2)[C@@H](C)C(=O)O[C@H](CC)C[C@H]2CC[C@H](O2)[C@H](C)C(=O)O[C@@H](C)C[C@@H]2CC[C@@H](O2)[C@@H](C)C(=O)O1, the “activity, negative = inhibition” value is reported as -5.54% [at 15.3 µM]. In the case of CO[C@@H]1C[C@H](O[C@H]2CC[C@@]3(C)C(CCC4C3CC[C@]3(C)[C@@H](C5=CC(=O)OC5)[C@@H](OC(C)=O)CC43O)C2)O[C@H](C)[C@@H]1O[C@H]1O[C@H](CO[C@@H]2O[C@H](CO)[C@@H](O)[C@H](O)[C@H]2O)[C@@H](O)[C@H](O)[C@H]1O (some centres undefined), the “activity, negative = inhibition” value is reported as -9.2% [at 15.3 µM]. For CC(=O)O[C@@H]1[C@@H](O)[C@H]2O[C@@H]3C=C(C)[C@@H](O)C[C@]3(CO)[C@]1(C)[C@]21CO1, the “outcome” value was “inactive [at 27.7 µM]”.
